Consider 50 compounds from PubChem BioAssay AID504339 (National Center for Advancing Translational Sciences (NCATS), 2011).

The structures appear in SMILES notation. Out of some 390,000 compounds screened, about 17,000 (4.4%) were called active. Not shown: some 8% with an inconclusive outcome. The full list was thinned out, with actives kept by preference. Values without a mark were called inactive. Calls follow the shape of the dose curve; as a rule, active = well fitted inhibition curve with a large enough effect; inconclusive = small, poorly fitted or top-dose-only effect; inactive = no such curve, though single readings can be large or run the other way.
% is scaled to controls: 0 for no effect and ±100 for the full control effect; potency is read from the fitted curve at half-maximal effect.

Lysine-specific demethylase 4A (Homo sapiens), sequence (O75164 whole entry, looked up, the tested form may be a part): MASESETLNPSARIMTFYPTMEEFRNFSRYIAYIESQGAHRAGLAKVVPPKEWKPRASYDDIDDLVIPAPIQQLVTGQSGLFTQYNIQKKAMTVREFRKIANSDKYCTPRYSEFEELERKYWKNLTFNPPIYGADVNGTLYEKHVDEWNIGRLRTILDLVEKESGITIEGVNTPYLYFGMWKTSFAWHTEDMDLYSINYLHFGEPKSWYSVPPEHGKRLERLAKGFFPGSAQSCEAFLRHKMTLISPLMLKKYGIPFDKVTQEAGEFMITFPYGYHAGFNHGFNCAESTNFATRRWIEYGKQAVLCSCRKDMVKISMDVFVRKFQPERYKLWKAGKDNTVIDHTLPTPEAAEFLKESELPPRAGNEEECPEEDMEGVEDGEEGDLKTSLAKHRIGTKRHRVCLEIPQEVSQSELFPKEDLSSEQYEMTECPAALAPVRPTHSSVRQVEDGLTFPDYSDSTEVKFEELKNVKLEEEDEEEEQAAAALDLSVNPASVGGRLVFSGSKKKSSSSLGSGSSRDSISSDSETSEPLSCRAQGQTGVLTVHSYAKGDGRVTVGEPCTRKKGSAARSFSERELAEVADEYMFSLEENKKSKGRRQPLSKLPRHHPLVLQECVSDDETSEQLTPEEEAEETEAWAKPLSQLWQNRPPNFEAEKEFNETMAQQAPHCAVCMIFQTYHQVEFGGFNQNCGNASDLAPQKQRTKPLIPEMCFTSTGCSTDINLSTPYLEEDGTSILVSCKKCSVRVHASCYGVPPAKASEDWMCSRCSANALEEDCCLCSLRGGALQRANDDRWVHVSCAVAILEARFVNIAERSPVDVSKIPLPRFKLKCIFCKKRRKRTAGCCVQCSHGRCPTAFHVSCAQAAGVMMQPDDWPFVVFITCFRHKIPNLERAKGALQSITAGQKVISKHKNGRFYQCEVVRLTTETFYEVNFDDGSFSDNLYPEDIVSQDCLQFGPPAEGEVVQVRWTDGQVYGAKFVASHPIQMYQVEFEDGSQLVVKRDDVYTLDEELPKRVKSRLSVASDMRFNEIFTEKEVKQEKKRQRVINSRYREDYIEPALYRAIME

This test addresses Lysine-specific demethylase 4A (Homo sapiens) (UniProt O75164). Put plainly: qHTS Assay for Inhibitors of JMJD2A-Tudor Domain. Also: nearly all actives have a fitted effect of over 50% in size. The note with it: AlphaScreen JMJD2A-Tudor / H3K4me3 peptide binding; series mostly up to 114 µM; activity change, negative = inhibition: at the top concentration. In general terms: qHTS replaces the single test concentration by a dilution series.
Take `CCOC(=O)N1CCN(C(c2cccnc2)c2ccc3cccnc3c2O)CC1` (stereo not given): the Potency is 17.8 µM (active). In the case of `COc1ccnc(Oc2ccccc2)c1-c1ncn[nH]1`, the “activity change, negative = inhibition” value is -8.7%.

In the case of `CN(C)Cc1c(C#N)c2ccccc2n1C`, the “activity change, negative = inhibition” value is -15.2%. Same read-out and setting: next, `O=C(OCN1C(=O)c2ccccc2C1=O)/C(=C\c1ccco1)NC(=O)c1ccccc1`: -32.4%. In the case of `CCN(CC)/[N+]([O-])=N/Oc1cc(O/[N+]([O-])=N/N2CCCC2CO)c([N+](=O)[O-])cc1[N+](=O)[O-]` (stereo not given), the Potency was 20 µM (active). For the compound `CC(C)(C)OC(=O)N1CCC(c2c(C(=O)NCc3ccccn3)cnn2-c2ccc(F)cc2)CC1`, the “activity change, negative = inhibition” value was -5.83%. Consider `CCc1nnc(SCc2c(F)cccc2Cl)c2cc3sccc3n12`, for which the “activity change, negative = inhibition” value was -16.5%.

In the case of `O=C(c1ccc(Cl)cc1)c1ccc(OCC(O)CN2CCCCC2)cc1` (stereo not given), the “activity change, negative = inhibition” value was -4.4%.

Turning to `CC1=C(C(=O)OCc2ccc(C)cc2)C(c2ccccc2Cl)CC(=O)N1` (stereo not given), the “activity change, negative = inhibition” value was -19.2%. Take `S=C(NCCC1=CCCCC1)Nc1ccccc1`: the “activity change, negative = inhibition” value is -2.58%.

Consider `Cc1cccc(NC(=O)Cn2c(=O)n(CCC(C)C)c(=O)c3cccnc32)c1`, for which the “activity change, negative = inhibition” value was -9.45%. In the case of `COc1c(O)cc2oc(-c3ccc(O)c(O)c3)cc(=O)c2c1O`, the Potency is 31.6 µM (active).

Take `CC(C)c1cc(C(=O)O)n[nH]1`: the Potency was 28.2 µM (active). Consider `COc1cc(C(=O)Nc2ccc(OCc3cc(=O)n4ccc(C)cc4n3)cc2)cc(OC)c1OC`, for which the “activity change, negative = inhibition” value is -2.6%. `COc1ccccc1NC(=O)c1sc2nc(C)c(C(=O)Nc3ccc(Cl)cc3)c(-c3ccc(Br)cc3)c2c1N`: the “activity change, negative = inhibition” value was -2.39%. For the compound `CCN1CCC2(CC1)N=C(c1ccc(F)cc1)C(=S)N2C(=O)c1ccc(C)cc1`, the Potency is 31.6 µM (active). On to `NC(=O)[C@H]1CC2(CC(c3cccc(NC(=O)[C@H]4CCC(=O)N4)c3)=NO2)CN1C(=O)c1ccccc1C(=O)c1ccccc1` (stereo not given in full), for which the Potency is 89.1 µM (active).

For `COc1ccc(CNC(=O)Cc2coc3ccc(C(C)C)cc23)cc1`, the “activity change, negative = inhibition” value is -7.64%. In the case of `COc1ccc(-c2nn3c(=O)cc(CN4CCN(C(=O)c5ccc(OC)c(OC)c5)CC4)nc3s2)cc1`, the “activity change, negative = inhibition” value is -11.7%. `Cc1cc2nc(C)n(CCCNC(=O)Nc3ccccc3)c2cc1C`: the “activity change, negative = inhibition” value is -19.1%. For the compound `CCOC(=O)c1c(C)[nH]c(C)c1S(=O)(=O)N(C)CC(=O)N1CCN(c2ccccc2)CC1`, the “activity change, negative = inhibition” value was -26.3%.

Consider `C/C=C(/C)C(=O)Nc1cccc(C2=NOC3(C2)C[C@@H](C(N)=O)N(C(=O)C2(C)CC2)C3)c1` (stereo not given in full), for which the “activity change, negative = inhibition” value was -9.09%. On to `Cc1ccc(C(=O)Nc2ccc(C)c(S(=O)(=O)N(C)C)c2)s1`, for which the “activity change, negative = inhibition” value is -9.67%.

As to `CCCCCn1c(=O)[nH]c2cc(C(=O)NCCN(C)CCCC)ccc2c1=O`, the “activity change, negative = inhibition” value is -6.48%. With `CCOC(=O)C1CCN(Cc2ccc(-c3ccccc3)cc2)CC1`, the Potency is 17.8 µM (active). For `COc1ccccc1C(=O)NC(=O)COC(=O)c1ccco1`, the “activity change, negative = inhibition” value was -12.8%. Regarding `COc1c(Cl)cc(Cl)cc1C(=O)Nc1cccc2cccnc12`, the “activity change, negative = inhibition” value was -11.9%. As to `COc1cccc(CNC(=O)c2ccc3c(c2)sc2nc(-c4cccc(OC)c4)cn23)c1`, the “activity change, negative = inhibition” value was 0.987%.

Regarding `CCc1cnc2c(c1SCC(=O)c1ccccc1)c(=O)n(C)c(=O)n2C`, the “activity change, negative = inhibition” value was -8.44%.

As to `CCOc1ccccc1C(=O)NC1(C(F)(F)F)NC(=O)N(CCc2ccc(OC)c(OC)c2)C1=O` (stereo not given), the “activity change, negative = inhibition” value is -25.4%. For `O=C(CCC1CCCN(C(=O)Cc2ccc(F)cc2)C1)N1CCN(c2ccccn2)CC1` (stereo not given), the “activity change, negative = inhibition” value was 2.46%.

Consider `Cc1cc(C)nc(N/N=C/c2c(CO)cnc(C)c2O)n1`, for which the Potency is 89.1 µM (active).

Turning to `CCC(=C/c1sc2ccc3ccccc3c2[n+]1C)/C=C1\Sc2ccc3ccccc3c2N1C`, the Potency is 50.1 µM (active). Consider `O=C(Nc1cccc(-c2nnc(-c3ccccc3)o2)c1)C1CCCO1` (stereo not given), for which the “activity change, negative = inhibition” value is -10.7%. For `Cc1cccc(N2CCN(C(=O)Cn3ncc4c5ccccc5n(C)c4c3=O)CC2C)c1` (stereo not given), the “activity change, negative = inhibition” value is 0.336%. Still for that read-out and setting: then `COc1ccc(/C=C/c2noc(-c3ccccc3O)n2)cc1OC`, with -1.37%. In the case of `COc1ccc2oc(=O)cc(CN3CCOCC3)c2c1`, the “activity change, negative = inhibition” value was -5.65%. Same read-out and setting: next, `CCCNC(=O)C(CC)n1nc(CC)n2c(cc3oc(C)cc32)c1=O` (stereo not given): -4%. As to `COc1ccc(C2CC(=O)Oc3ccc(C(C)(C)C)cc32)cc1` (stereo not given), the “activity change, negative = inhibition” value was 17.9%. On to `CC1CCCN(CC(=O)Nc2cc(Cl)ccc2Oc2ccccc2)C1` (stereo not given), for which the “activity change, negative = inhibition” value is 50.3%. For the compound `COc1ccc(N(CC(=O)NCCc2ccc(Cl)cc2)S(=O)(=O)c2c(C)nn(C)c2C)cc1`, the “activity change, negative = inhibition” value is -6.67%. As to `Cc1ccc(C(=O)Nc2c(C(=O)NC(C)(C)C)oc3ccccc23)cc1`, the “activity change, negative = inhibition” value was 6.8%. As for `COc1ccc(CC(=O)NCCc2sc3nc(-c4ccc(OC)cc4)nn3c2C)cc1`, the “activity change, negative = inhibition” value was -20.8%. With `CCS(=O)(=O)N1CCC(n2c(C)nc3cccnc32)CC1`, the “activity change, negative = inhibition” value was -7.47%. Same read-out and setting: next, `Cc1ccc(C)n1-c1nnc(N2CCC(C(=O)NCc3ccc(F)cc3)CC2)s1`: -19.5%. As for `CCc1ccc(NC(=O)c2sc3nc4c(cc3c2N)CN(CC)CC4)cc1`, the Potency was 56.2 µM (active). On to `CCc1nccn1S(=O)(=O)c1cc(Br)ccc1Br`, for which the “activity change, negative = inhibition” value was -1.49%. Take `Cc1cccc(NC(=O)CSc2ncc(-c3ccccc3)[nH]2)c1C`: the “activity change, negative = inhibition” value is -23.9%. As for `O=C(CC1Oc2ccc(Cl)cc2NC1=O)NCc1ccccc1` (stereo not given), the “activity change, negative = inhibition” value is -14.2%. In the case of `Cc1ccc(CN(C(=O)COc2ccc(Cl)cc2C)C2CCS(=O)(=O)C2)o1` (stereo not given), the Potency is 11.2 µM (active).
